Screening data as filed in PubChem BioAssay.
HP1b binding inh: blocks HP1-beta chromodomain binding to methylated histone tails; P83916; AlphaScreen HP1-beta / biotin-H3K9me3 peptide binding; Potency, µM (titrated, usually from 114 µM), without a hit: at the highest dose activity change, negative = inhibition, hits mostly inhibitors; 0.56% of 390,000 active; further: nearly all actives have a fitted effect of over 70% in size
Target sequence (P83916 whole entry, looked up): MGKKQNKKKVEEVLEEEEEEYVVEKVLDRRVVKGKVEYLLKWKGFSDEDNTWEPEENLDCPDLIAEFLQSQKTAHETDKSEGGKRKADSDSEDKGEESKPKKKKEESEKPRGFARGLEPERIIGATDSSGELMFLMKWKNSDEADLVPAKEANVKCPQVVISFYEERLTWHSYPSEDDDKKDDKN
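Compound inhibition of the preformed complex between 50 nM HP1-beta and 50 nM biotinylated H3K9me3 peptide was read by AlphaScreen. Buffer was PBS pH 7.4 with 0.01% Tween-20. Incubations ran 30 min at room temperature, with 10 ug/mL donor/acceptor beads.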
BAZ2B inh: BAZ2B (human) inhibition. Q9UIF8. AlphaScreen BAZ2B-H3K14Ac peptide displacement. Potency, µM (doses to about 114 µM), for the others: at the top dose activity change, negative = inhibition, actives largely listed as inhibitors. 4.4% of 360,000 active; further: on the % scale 0 is the no-effect control and ±100 the full control effect; nearly all actives have a fitted effect of over 60% in size
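Complex of BAZ2B and biotin-H3K14Ac (50 nM apiece) forms over 30 min at RT, then faces library compounds up to 110 uM for another 30 min; AlphaScreen beads added, 20 min dark incubation, luminescence read.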
G9a inh: G9a (human) methyltransferase inhibition; 8.8% of 350,000 active; Potency, µM (series often up to 102 µM), for the others: top-dose activity, negative = inhibition, most hits filed as inhibitors; Q96KQ7; G9a H3K9 monomethylation, AlphaScreen, 2 h; AID 504332; further: on the % scale 0 is the no-effect control and ±100 the full control effect; nearly all actives have a fitted effect of over 75% in size
Target sequence (Q96KQ7 913-1193 limits assumed): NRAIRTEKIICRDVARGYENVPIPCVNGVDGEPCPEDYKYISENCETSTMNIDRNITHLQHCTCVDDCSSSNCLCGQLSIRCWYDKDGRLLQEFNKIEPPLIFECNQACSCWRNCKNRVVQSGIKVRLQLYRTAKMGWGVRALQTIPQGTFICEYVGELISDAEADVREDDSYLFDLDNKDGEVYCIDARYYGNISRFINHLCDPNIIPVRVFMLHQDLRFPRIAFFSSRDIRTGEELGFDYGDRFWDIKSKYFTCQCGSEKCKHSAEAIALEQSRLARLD
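Chemiluminescent proximity detection of H3K9 monomethylation, read after 10 min bead incubation in the dark. Reaction: 20 nM G9a, 500 nM biotin-H3K9 peptide, 20 uM SAM cofactor, 2 h, room temperature, following 15 min enzyme-compound preincubation.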
Sfp inh: inhibitors of Bacillus subtilis Sfp phosphopantetheinyl transferase; Potency, µM, for inactives: largest response in the series, negative = inhibition, actives largely listed as inhibitors; Biochemical Sfp PPTase activity, qHTS; 3.5% of 310,000 active; Q9F4F7;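 further: the enzyme is Sfp with the accession as filed and its product quenches rhodamine fluorescence; 0% = enzyme reaction without inhibitor and -100% = no enzyme wells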
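Fluorescence-quenching assay with 15 nM Sfp, 5 uM rhodamine-CoA and 12.5 uM BHQ-2-labelled ybbR peptide in pH 7.6 Hepes/MgCl2 buffer. Enzyme was pre-incubated with compound for 15 min at room temperature. Rate was taken from the 30-min fluorescence change (525/598 nm).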
JMJD2A Tudor: blocks the human JMJD2A Tudor domain. AlphaScreen JMJD2A-Tudor / H3K4me3 peptide binding. Potency, µM (series often up to 114 µM), for the others: at the top dose activity change, negative = inhibition, actives largely listed as inhibitors. 4.4% of 390,000 active. AID 504339; further: on the % scale 0 is the no-effect control and ±100 the full control effect; nearly all actives have a fitted effect of over 50% in size
PLK1 PBD inh: blocks phosphopeptide binding to human PLK1 polo-box domain; Plk1 PBD binding of FITC phosphopeptide, fluorescence polarization; 2.8% of 360,000 active; Potency, µM, for inactives: max response, negative = inhibition, hits mostly inhibitors; P53350; AID 720504; further: series mostly up to about 57 µM; on the % scale 0 is the no-effect control and ±100 the full control effect; nearly all actives have a fitted effect of over 65% in size
Starred values were filed as active, the others as inactive; [ ] = dose if it differs, or a comment. Sampled rows, rich in hits. Any-hit rate of the full collection: about 12%. The call rests on the fitted dose curve; in most records, active means well fitted curve in the direction sought with a large enough effect; inconclusive means small, poorly fitted or top-dose-only effect, or another doubt; inactive means no such curve, though single readings can be large; an effect the other way counts as inactive or inconclusive. Potency means the concentration at half of the fitted maximal effect.

Screening CCN(CC)CCNC(=O)c1ccc(NC(=O)c2cccc(S(=O)(=O)N3c4ccccc4CC3C)c2)cc1 (centres undefined) returned HP1b binding inh -2%, BAZ2B inh -26%, G9a inh 2%, Sfp inh inconclusive, JMJD2A Tudor -35% and PLK1 PBD inh 0%.
For O=C(CCc1ccccc1)Nc1ccc(NC(=O)c2ccco2)cc1 the results were HP1b binding inh 4%, BAZ2B inh 1%, G9a inh -10%, Sfp inh 27%, JMJD2A Tudor -3% and PLK1 PBD inh -11%.
Screening Nc1nc(Nc2ccccc2)nc(N2CCCC2)c1[N+](=O)[O-] returned HP1b binding inh -10%, BAZ2B inh inconclusive, G9a inh -7%, Sfp inh 5%, JMJD2A Tudor inconclusive and PLK1 PBD inh 1%.
`Cc1ccc(C(C)(O)CS(=O)(=O)Cc2ccccc2)cc1` (centres undefined) gave HP1b binding inh 66%, BAZ2B inh -25%, G9a inh 56µM*, Sfp inh 1%, JMJD2A Tudor -5% and PLK1 PBD inh -12%.
COC(=O)c1[nH]c2cccc(OC)c2c1NC(=O)CN1CCN(c2cccc(OC)c2)C(C)C1 (centres undefined) was read as HP1b binding inh -7%, BAZ2B inh inconclusive, G9a inh inconclusive, Sfp inh inconclusive, JMJD2A Tudor -28% and PLK1 PBD inh 2%.
For COc1ccc2c(c1)c(=O)oc1cc(OCC(=O)N3CCc4ccccc4C3)ccc12 the results were HP1b binding inh 1%, BAZ2B inh 40µM*, G9a inh 3.2µM*, Sfp inh inconclusive, JMJD2A Tudor 56µM* and PLK1 PBD inh -28%.
`Cc1ccc(NC(=S)NCc2cccnc2)cc1` gave HP1b binding inh 26%, BAZ2B inh 8%, G9a inh 11%[0.501 µM], Sfp inh 2%, JMJD2A Tudor 5% and PLK1 PBD inh -3%.
`Cc1nc(NC2CCCCC2)c2nc(-c3ccccc3)n(CC3CCN(C)CC3)c2n1` gave Sfp inh 12%.
`Cn1c(CN2CCOCC2)c(C#N)c2ccccc21` gave HP1b binding inh 30%, BAZ2B inh 3%, G9a inh 32µM*, Sfp inh -17%, JMJD2A Tudor 1% and PLK1 PBD inh -9%.
For O=C1c2ccccc2C(=O)N1CCCCc1cn(C[C@H]2CC[C@H](Cn3cc(CCCCN4C(=O)c5ccccc5C4=O)nn3)O2)nn1 the results were HP1b binding inh 30%, JMJD2A Tudor -20% and PLK1 PBD inh -11%.
`CC(C)CC(=O)NC(=S)Nc1ccccc1F` gave HP1b binding inh 20%, BAZ2B inh 7%, G9a inh -3%[59 µM], Sfp inh 14%, JMJD2A Tudor -6% and PLK1 PBD inh -8%.
`O=C(Nc1ccc2c(c1)CCC2)Nc1ccccc1F` gave HP1b binding inh 18%, BAZ2B inh -4%, G9a inh 9%, Sfp inh 6%, JMJD2A Tudor -7% and PLK1 PBD inh -18%.
For O=C(O)c1cccc(-n2cccc2/C=C/[N+](=O)[O-])c1 the results were HP1b binding inh 20µM*, BAZ2B inh 32µM*, G9a inh 10µM*, Sfp inh 32µM*, JMJD2A Tudor 22µM* and PLK1 PBD inh 6.7µM*.
Screening COc1ccc(-c2csc(NC(=O)C3=COCCO3)n2)cc1OC returned HP1b binding inh 7%, BAZ2B inh inconclusive, G9a inh 56µM*, JMJD2A Tudor -23% and PLK1 PBD inh -21%.
CNc1cccccc1=S was read as HP1b binding inh -19%, BAZ2B inh 10µM*, G9a inh 3.5µM*, Sfp inh 2%, JMJD2A Tudor 11µM* and PLK1 PBD inh inconclusive.
Screening O=C(O)c1ccc(COc2ccccc2/C=C2\NC(=O)N(Cc3ccccc3)C2=O)cc1 returned HP1b binding inh inconclusive, BAZ2B inh -28%, G9a inh inconclusive, Sfp inh 9%, JMJD2A Tudor 25µM* and PLK1 PBD inh 19µM*.
For COc1cccc(Cn2c(=O)c3[nH]cnc3n(-c3ccccc3C)c2=O)c1 the results were HP1b binding inh 45%, BAZ2B inh -25%, G9a inh 71µM*, Sfp inh -1%, JMJD2A Tudor -15% and PLK1 PBD inh -5%.
For COC(=O)C1=C(C)NC(C)=C(C(=O)OCCNCc2ccccc2)C1c1cccc([N+](=O)[O-])c1 (centres undefined) the results were G9a inh inconclusive and Sfp inh -15%.
COc1ccc(CN2CCN(c3ncccn3)CC2)c(C)c1C was read as HP1b binding inh inconclusive, BAZ2B inh 56µM*, G9a inh 4.5µM*, Sfp inh -21%, JMJD2A Tudor 18µM* and PLK1 PBD inh -12%.
COC(=O)c1ccc(N2CCN(CC(=O)c3ccc(C)cc3)CC2)c([N+](=O)[O-])c1 was read as HP1b binding inh 30%, JMJD2A Tudor -32% and PLK1 PBD inh -14%.
Screening CCOC(=O)c1ccc2c(c1)nc(SCC(=O)c1ccco1)n2CC returned HP1b binding inh 28%, BAZ2B inh -12%, G9a inh inconclusive, Sfp inh 50µM*, JMJD2A Tudor inconclusive and PLK1 PBD inh inconclusive.
CC(=O)Oc1cc2c3c(c1)/C(=C1/SC(=S)NC1=O)C(=O)N3C(C)(C)C=C2C was read as HP1b binding inh inconclusive, BAZ2B inh 7.9µM*, G9a inh 8.9µM*, Sfp inh 35µM*, JMJD2A Tudor 11µM* and PLK1 PBD inh 27µM*.
COc1cc(NC(=O)CN2c3ccccc3S(=O)(=O)c3ccccc32)cc(OC)c1 was read as HP1b binding inh 1%, BAZ2B inh -23%, G9a inh 7%[59 µM] and JMJD2A Tudor -31%.
COc1ccc(C)cc1S(=O)(=O)Nc1cccc(-c2ccc(N3CCCC3)nn2)c1 was read as HP1b binding inh 19%[57 µM], BAZ2B inh 1%, G9a inh -4%[59 µM] and JMJD2A Tudor -7%.
For Cc1ccc(SCC(CC(C)C)N2CCN(C)CCC2=O)cc1 (centres undefined) the results were HP1b binding inh 10%, Sfp inh 9% and JMJD2A Tudor -12%.
`COc1ccccc1C(=O)N/C(=C/c1ccco1)C(=O)Nc1cccc(C(=O)O)c1` gave HP1b binding inh 4%, BAZ2B inh inconclusive, G9a inh inconclusive, Sfp inh 50µM*, JMJD2A Tudor 79µM* and PLK1 PBD inh -4%.
Screening COc1ccc(-c2oc3ccccc3c(=O)c2OCC(=O)O)cc1 returned HP1b binding inh -14%, BAZ2B inh -32%, G9a inh 2%, Sfp inh 18%, JMJD2A Tudor inconclusive and PLK1 PBD inh 12µM*.
For C/C(=N\NC(=O)c1ccccc1)c1ccc(N2CCOCC2)cc1 the results were HP1b binding inh 14%, BAZ2B inh 6%, G9a inh 15%[59 µM], Sfp inh -14%, JMJD2A Tudor -17% and PLK1 PBD inh 1%.
